Measured values reported in PubChem BioAssay (EPA / NIEHS).
The source made the active and inactive calls. Rule for the calls: active = hit-call score of the fitted dose curve at least 0.9, where 1 is the maximum; inactive = score below 0.9.

Assays:
Details in all cases: mRNA level, 48 h; actives raise or lower the signal
[1] = read-out: Potassium channel subfamily K member 1 (KCNK1), KCNK1 (gene 3775); test: LTEA_HepaRG_KCNK1: Life Technologies and Expression Analysis (LTEA) Assay for Potassium channel subfamily K member 1 (KCNK1) using HepaRG (AID 2283511)
Method in brief: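 Human HepaRG cultures receive test chemicals for 48 h in 0.5% DMSO, top concentration 100 uM with half-log dilutions. Induction or suppression of KCNK1 mRNA relative to DMSO is derived by bidirectional fitting of qRT-PCR data.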

[2] = read-out: Keratin 19 (KRT19), KRT19 (gene 3880); test: LTEA_HepaRG_KRT19: Life Technologies and Expression Analysis (LTEA) Assay for Keratin 19 (KRT19) using HepaRG (AID 2283512)
Method in brief: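 HepaRG, 48 h chemical exposure, 8-pt half-log CRC from 100 uM, 0.5% DMSO vehicle, duplicates. Readout: TaqMan qRT-PCR of KRT19 mRNA, housekeeping-normalized (ACTB/GAPDH/POLR2A). Bidirectional fit vs DMSO baseline.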

[3] = read-out: JUN Transcription Factor, JUN (gene 3725); test: LTEA_HepaRG_JUN: Life Technologies and Expression Analysis (LTEA) Assay for JUN Transcription Factor using HepaRG (AID 2283513)
Method in brief: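 Read-out is JUN transcript level by TaqMan qRT-PCR, normalized to ACTB, GAPDH and POLR2A, after 48 h chemical treatment of HepaRG cells. Concentration-response spanned eight half-log points up to 100 uM in 0.5% DMSO.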

[4] = read-out: Lipoprotein lipase (LPL), LPL (gene 4023); test: LTEA_HepaRG_LPL: Life Technologies and Expression Analysis (LTEA) Assay for Lipoprotein lipase (LPL) using HepaRG (AID 2283515)
Method in brief: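 Concentration-response testing used half-log steps from 100 uM in 0.5% DMSO on human HepaRG cells, 48 h, duplicate wells. Phenobarbital 1 mM served as induction control; LPL mRNA was normalized to ACTB, GAPDH, POLR2A.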

[5] = read-out: MicroRNA 122 (MIR122), gene 406906; test: LTEA_HepaRG_MIR122: Life Technologies and Expression Analysis (LTEA) Assay for MicroRNA 122 (MIR122) using HepaRG (AID 2283516); note: the transcript read is the microRNA miR-122
Method in brief: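 Human liver HepaRG cultures receive test chemicals for 48 h at eight half-log concentrations from 100 uM. Expression is quantified by qRT-PCR with ACTB/GAPDH/POLR2A normalization and fitted bidirectionally against 0.5% DMSO.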

[6] = read-out: matrix metalloproteinase-10 (MMP10), MMP10 (gene 4319); test: LTEA_HepaRG_MMP10: Life Technologies and Expression Analysis (LTEA) Assay for matrix metalloproteinase-10 (MMP10) using HepaRG (AID 2283517)
Method in brief: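 In differentiated HepaRG cultures kept in 0.5% DMSO, test chemicals act for 48 h over an eight-point range with a top dose of 100 uM. Expression is then quantified by TaqMan RT-PCR against ACTB, GAPDH and POLR2A.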

MYC, MYC (gene 4609) = test: LTEA_HepaRG_MYC: Life Technologies and Expression Analysis (LTEA) Assay for MYC using HepaRG (AID 2283518)
Method in brief: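 qRT-PCR read-out of MYC transcript (Fluidigm TaqMan, housekeeping-normalized) after 48 h chemical exposure of HepaRG cells; eight concentrations, top 100 uM, half-log steps. Bidirectional curve fitting against 0.5% DMSO vehicle baseline.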

[7] = read-out: matrix metalloproteinase-3 (MMP3), MMP3 (gene 4314); test: LTEA_HepaRG_MMP3: Life Technologies and Expression Analysis (LTEA) Assay for matrix metalloproteinase-3 (MMP3) using HepaRG (AID 2283519)
Method in brief: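 Human liver HepaRG cultures received chemicals (top concentration 100 uM, 0.5% DMSO) for 48 h in duplicate. MMP3 mRNA induction or loss was then assessed via TaqMan qRT-PCR with housekeeping-gene normalisation.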

[8] = read-out: Paternally Expressed 10 (PEG10), PEG10 (gene 23089); test: LTEA_HepaRG_PEG10: Life Technologies and Expression Analysis (LTEA) Assay for Paternally Expressed 10 (PEG10) using HepaRG (AID 2283520);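 for AC50: differentiated HepaRG human liver cells in serum-free induction medium with 0.5% DMSO; PEG10 transcript by qRT-PCR normalised to ACTB GAPDH and POLR2A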
Method in brief: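 Human HepaRG cultures are dosed for 48 h across an eight-point half-log series starting at 100 uM, with 0.5% DMSO as vehicle and baseline. Gain or loss of PEG10 transcript is measured by qRT-PCR and fitted in both directions.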

[9] = read-out: Protein phosphatase 2A (PPP2R4), PTPA (gene 5524); test: LTEA_HepaRG_PPP2R4: Life Technologies and Expression Analysis (LTEA) Assay for Protein phosphatase 2A (PPP2R4) using HepaRG (AID 2283522)
Method in brief: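 Cells were plated, cultured 48 h, switched to serum-free induction medium, then dosed for 48 h (8 points, max 100 uM, 0.5% DMSO). RNA was isolated and PPP2R4 expression measured by TaqMan qRT-PCR.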

[10] = read-out: Phosphatase and tensin (PTEN), PTEN (gene 5728); test: LTEA_HepaRG_PTEN: Life Technologies and Expression Analysis (LTEA) Assay for Phosphatase and tensin (PTEN) using HepaRG (AID 2283523)
Method in brief: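 Expression of PTEN is quantified in the human liver line HepaRG following two days of dosing (top concentration 100 uM, half-log dilutions, 0.5% DMSO). Values derive from bidirectional curve fitting relative to DMSO controls.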

[11] = read-out: solute carrier (SLC22A1), SLC22A1 (gene 6580); test: LTEA_HepaRG_SLC22A1: Life Technologies and Expression Analysis (LTEA) Assay for solute carrier (SLC22A1) using HepaRG (AID 2283524);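 for AC50: differentiated human HepaRG liver cells in serum-free induction medium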
Method in brief: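 Transcript induction or suppression of SLC22A1 in human HepaRG cultures is scored after 48 h chemical treatment, with DMSO (0.5%) as baseline for bidirectional fitting. Concentrations span eight half-log points topping at 100 uM.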

[12] = read-out: Pyruvate Dehydrogenase Kinase 4 (PDK4), PDK4 (gene 5166); test: LTEA_HepaRG_PDK4: Life Technologies and Expression Analysis (LTEA) Assay for Pyruvate Dehydrogenase Kinase 4 (PDK4) using HepaRG (AID 2283525)
Method in brief: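 Eight-point, half-log concentration series (max 100 uM, 0.5% DMSO) applied to differentiated HepaRG cells for 48 h in duplicate. Endpoint: PDK4 mRNA induction or repression by qRT-PCR against DMSO baseline.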

[13] = read-out: NAD(P)H dehydrogenase [quinone] 1 (NQO1), NQO1 (gene 1728); test: LTEA_HepaRG_NQO1: Life Technologies and Expression Analysis (LTEA) Assay for NAD(P)H dehydrogenase [quinone] 1 (NQO1) using HepaRG (AID 2283526)
Method in brief: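 Transcript induction or suppression is quantified by qRT-PCR in human HepaRG liver cells dosed for 48 hours. Eight half-log concentrations topping at 100 uM are used, with 0.5% DMSO as vehicle and baseline.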

[14] = read-out: succinate dehydrogenase complex iron sulfur subunit B (SDHB), SDHB (gene 6390); test: LTEA_HepaRG_SDHB: Life Technologies and Expression Analysis (LTEA) Assay for succinate dehydrogenase complex iron sulfur subunit B (SDHB) using HepaRG (AID 2283528)
Method in brief: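 Readout is SDHB transcript level by qRT-PCR, normalised to three housekeeping genes and fitted bidirectionally against 0.5% DMSO vehicle. Human HepaRG cells were treated for 48 h at up to 100 uM.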

[15] = read-out: Signal transducer and activator of transcription 3 (Homo sapiens) (UniProt P40763); test: LTEA_HepaRG_STAT3: Life Technologies and Expression Analysis (LTEA) Assay for Signal transducer and activator of transcription (STAT3) using HepaRG (AID 2283529)
Method in brief: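 In this transcriptional endpoint, HepaRG cultures receive test chemicals at up to 100 uM for 48 h, tested in duplicate. STAT3 mRNA is normalized to ACTB, GAPDH and POLR2A.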

[16] = read-out: sulfotransferase 2A1 (SULT2A1), SULT2A1 (gene 6822); test: LTEA_HepaRG_SULT2A1: Life Technologies and Expression Analysis (LTEA) Assay for sulfotransferase 2A1 (SULT2A1) using HepaRG (AID 2283531)
Method in brief: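 HepaRG, 48 h chemical exposure, 8-pt half-log curve from 100 uM in 0.5% DMSO, duplicates. Readout: TaqMan qRT-PCR of SULT2A1 mRNA, housekeeping-normalized. Bidirectional fit vs DMSO baseline.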

[17] = read-out: Transforming Growth Factor (TGFA), TGFA (gene 7039); test: LTEA_HepaRG_TGFA: Life Technologies and Expression Analysis (LTEA) Assay for Transforming Growth Factor (TGFA) using HepaRG (AID 2283532)
Method in brief: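 Gene expression of TGFA was quantified by qRT-PCR after human HepaRG cells were treated for 48 h with test chemicals (eight concentrations, highest 100 uM, 0.5% DMSO). Activity in either direction was fitted relative to DMSO.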

[18] = read-out: Transforming Growth Factor (TGFB1), TGFB1 (gene 7040); test: LTEA_HepaRG_TGFB1: Life Technologies and Expression Analysis (LTEA) Assay for Transforming Growth Factor (TGFB1) Transporter using HepaRG (AID 2283533)
Method in brief: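 qRT-PCR readout of TGFB1 transcript in HepaRG lysates, normalized to three housekeeping genes; gain or loss of signal fitted relative to 0.5% DMSO vehicle. Exposure: 48 h, 8-point curve from 100 uM, duplicate wells.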

[19] = read-out: Nuclear factor NF-kappa-B p105 subunit (Homo sapiens) (UniProt P19838); test: LTEA_HepaRG_NFKB1: Life Technologies and Expression Analysis (LTEA) Assay for Nuclear Factor Kappa B Subunit 1 (NFKB1) using HepaRG (AID 2283521)
Method in brief: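 HepaRG, 48 h exposure; 8-pt half-log series from 100 uM in 0.5% DMSO; duplicates. Readout: NFKB1 mRNA by qRT-PCR (Fluidigm arrays), housekeeping-normalized. Gain/loss fit vs DMSO baseline.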

Measured: AC50

Signal transducer and activator of transcription 3 (Homo sapiens), sequence (P40763 whole entry, looked up): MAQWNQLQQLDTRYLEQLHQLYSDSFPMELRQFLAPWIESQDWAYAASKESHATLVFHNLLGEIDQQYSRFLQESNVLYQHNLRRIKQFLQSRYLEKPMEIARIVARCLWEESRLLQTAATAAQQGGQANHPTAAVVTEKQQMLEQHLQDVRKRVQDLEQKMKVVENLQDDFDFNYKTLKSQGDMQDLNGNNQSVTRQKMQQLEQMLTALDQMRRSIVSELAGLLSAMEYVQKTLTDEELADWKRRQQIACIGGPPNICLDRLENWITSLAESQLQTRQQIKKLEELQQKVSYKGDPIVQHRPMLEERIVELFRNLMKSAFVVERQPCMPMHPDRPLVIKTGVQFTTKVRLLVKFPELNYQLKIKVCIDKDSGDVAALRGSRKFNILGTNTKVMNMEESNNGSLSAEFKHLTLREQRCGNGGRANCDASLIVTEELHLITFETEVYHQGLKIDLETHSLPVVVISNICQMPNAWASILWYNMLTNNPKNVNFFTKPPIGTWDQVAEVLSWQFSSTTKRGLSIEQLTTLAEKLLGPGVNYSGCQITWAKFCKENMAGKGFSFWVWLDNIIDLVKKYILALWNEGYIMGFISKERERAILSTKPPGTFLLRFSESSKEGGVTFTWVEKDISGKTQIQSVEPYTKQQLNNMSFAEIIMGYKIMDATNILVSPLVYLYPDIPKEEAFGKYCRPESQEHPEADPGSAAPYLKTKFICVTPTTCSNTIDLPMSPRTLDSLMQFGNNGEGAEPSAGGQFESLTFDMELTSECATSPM
Nuclear factor NF-kappa-B p105 subunit (Homo sapiens), sequence (P19838 whole entry, looked up): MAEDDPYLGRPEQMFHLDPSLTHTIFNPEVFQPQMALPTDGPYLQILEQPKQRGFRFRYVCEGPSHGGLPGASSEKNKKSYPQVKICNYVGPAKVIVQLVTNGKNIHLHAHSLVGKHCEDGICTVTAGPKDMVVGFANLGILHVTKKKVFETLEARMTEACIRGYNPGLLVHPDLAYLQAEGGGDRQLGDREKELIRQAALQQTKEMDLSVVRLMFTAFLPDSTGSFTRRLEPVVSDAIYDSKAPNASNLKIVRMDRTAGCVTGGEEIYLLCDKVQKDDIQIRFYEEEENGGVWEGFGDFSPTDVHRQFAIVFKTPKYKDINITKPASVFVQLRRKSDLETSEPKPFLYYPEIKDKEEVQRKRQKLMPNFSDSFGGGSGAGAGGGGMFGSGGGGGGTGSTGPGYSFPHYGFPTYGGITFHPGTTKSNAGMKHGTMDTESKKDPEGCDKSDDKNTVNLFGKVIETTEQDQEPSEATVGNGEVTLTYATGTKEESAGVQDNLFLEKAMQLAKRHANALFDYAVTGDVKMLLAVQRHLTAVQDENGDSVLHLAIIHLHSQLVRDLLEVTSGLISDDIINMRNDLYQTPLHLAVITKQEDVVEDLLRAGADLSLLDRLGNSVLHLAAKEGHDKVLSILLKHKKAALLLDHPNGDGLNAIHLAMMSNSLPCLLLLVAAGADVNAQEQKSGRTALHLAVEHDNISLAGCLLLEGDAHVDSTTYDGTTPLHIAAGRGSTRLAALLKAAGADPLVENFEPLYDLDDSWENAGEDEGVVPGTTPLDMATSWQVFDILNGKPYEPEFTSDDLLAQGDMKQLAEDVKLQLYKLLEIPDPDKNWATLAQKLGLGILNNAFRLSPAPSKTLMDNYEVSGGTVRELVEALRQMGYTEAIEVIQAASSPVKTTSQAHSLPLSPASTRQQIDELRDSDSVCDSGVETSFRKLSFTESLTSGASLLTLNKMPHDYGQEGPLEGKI

CS(=O)(=O)c1ccc([C@@H](CC2CCCC2)C(=O)Nc2cnccn2)cc1Cl
active: [5] 80.8 µM | [6] 79.5 µM | MYC, MYC (gene 4609) 62.7 µM | [9] 50 µM | [11] 66.7 µM | [16] 94.3 µM | [18] 74.1 µM
not listed: [19]
inactive: all other assays above

CCCCc1oc2ccccc2c1C(=O)c1cc(I)c(OCCN(CC)CC)c(I)c1
active: [1] 55.5 µM | [2] 37.8 µM | [3] 66.1 µM | [4] 47.6 µM | [5] 70.4 µM | [6] 54.7 µM | MYC, MYC (gene 4609) 68.7 µM | [8] 22.6 µM | [11] 70.6 µM | [12] 59.2 µM | [16] 70.5 µM | [17] 55.3 µM
inactive: [7] | [9] | [10] | [13] | [14] | [15] | [18]

N=C(N)c1ccc(OCCCCCOc2ccc(C(=N)N)cc2)cc1
active: [2] 31 µM | [3] 12.6 µM | [4] 68.9 µM | [5] 3.63 µM | [6] 26.1 µM | MYC, MYC (gene 4609) 3.56 µM | [8] 26.6 µM | [19] 29.1 µM | [9] 28.4 µM | [10] 29.9 µM | [11] 6.6 µM | [13] 43.8 µM | [14] 56.2 µM | [15] 29 µM | [16] 12.6 µM | [17] 11 µM | [18] 69.8 µM
inactive: [1]

CC(=O)Nc1ccc(O)cc1
not listed: [19]
inactive: all other assays above

O=C(CCCN1CCC(O)(c2ccc(Cl)cc2)CC1)c1ccc(F)cc1
active: [1] 84.4 µM | [2] 36.7 µM | [3] 82.7 µM | [4] 34.4 µM | [6] 82.4 µM | MYC, MYC (gene 4609) 73.6 µM | [7] 12.5 µM | [11] 85.5 µM | [12] 69.4 µM | [16] 95.2 µM | [17] 79.2 µM | [18] 73.6 µM
inactive: [5] | [8] | [9] | [10] | [13] | [14] | [15]

CCCCC(CC)C(=O)O (stereo unspecified)
not listed: [19]
inactive: all other assays above

O=C(c1ccccc1)c1ccccc1
not listed: [19]
inactive: all other assays above

CN(Cc1cnc2nc(N)nc(N)c2n1)c1ccc(C(=O)N[C@@H](CCC(=O)O)C(=O)O)cc1
active: [11] 0.137 µM | [12] 0.515 µM | [16] 0.266 µM
not listed: [19]
inactive: all other assays above
